Measured values published in the supplement of paper PMC13380429.

The molecules below were run on Vero E6 infected with SARS-CoV-2 (assay: inhibition of SARS-CoV-2 cytopathic effect; higher = more antiviral protection, active = above 15). Settings: 833.33 nM; 48 h.
For `CC(C)(C)c1cc(C(C)(C)C)c(NC(=O)c2c[nH]c3ccccc3c2=O)cc1O` [ivacaftor], the “inhibition of SARS-CoV-2 cytopathic effect” value (“inhibition” for short) was -10.4% (inactive). `Cc1ccc(NC(=O)CCCCCC(=O)Nc2ccccc2N)cc1` was tested, and the “inhibition” value was 1.31% (inactive). In the case of `CC(C)(N)Cc1ccccc1` [phentermine], the “inhibition” value is reported as 3.73% (inactive). `CNC1CC(N)C(O)C(OC2OC(CO)C(O)C3OC4(OC(C(N)CO)C(O)C(O)C4O)OC23)C1O` (centres undefined) [Hygromycin B] was tested, and the “inhibition” value was -1.13% (inactive). For `O=C(O)c1cc(O)c2c(c1)C(=O)c1cccc(O)c1C2=O` [rhein], the “inhibition” value was -0.03% (inactive). With `C[C@]12CC[C@@H]3c4ccc(OS(=O)(=O)O)cc4CC[C@H]3[C@@H]1CCC2=O` [estropipate] the “inhibition” value was 1.96% (inactive). For `O=C1NS(=O)(=O)c2ccccc21` [saccharin], the “inhibition” value was -0.12% (inactive). In the case of `O=C(O)COc1nn(Cc2ccccc2)c2ccccc12` [bendazac], the “inhibition” value is reported as -1.97% (inactive). For `Nc1ncnc2c1c(-c1cnc3[nH]ccc3c1)nn2C1CCCC1`, the “inhibition” value was -3.88% (inactive). For `CC(C)(N)c1nc(-c2ccc(OC(F)(F)F)cc2)c[nH]1`, the “inhibition” value was 1.1% (inactive). In the case of `CCCN(CCC)[C@H]1CCc2cccc(O)c2C1` [8-hydroxy-DPAT], the “inhibition” value is reported as -0.13% (inactive). In the case of `Cc1nnsc1C(=O)Nc1ccc(-n2nc(C(F)(F)F)cc2C(F)(F)F)cc1`, the “inhibition” value is reported as -0.23% (inactive). For `O=C(O)C(Cl)Cl` [dichloroacetate], the “inhibition” value was 0.22% (inactive). `COC(=O)[C@H](CC(C)C)NC(=O)[C@@H](N)CC(C)C` [leucylleucine-methyl-ester] was tested, and the “inhibition” value was -0.61% (inactive).
